Results as given in ChEMBL document CHEMBL1157539, “Thousands of chemical starting points for antimalarial lead identification” (Nature, 2010).
Non-standard residues stand in square brackets, D forms with d. Residues, ends and D or L forms follow the SMILES beside them. *: point of attachment. Butanoyl(4-(4-HOPh)) = O=C(CCCc1ccc(O)cc1)*

Columns and labels:
Assay type in all cases: functional
[1] = tested on: Plasmodium falciparum; assay: GSK_TCMDC: Inhibition of Plasmodium falciparum 3D7 in whole red blood cells, using parasite LDH activity as an index of growth. Test compounds present at 2uM
[2] = tested on: Plasmodium falciparum; assay: GSK_TCMDC: Inhibition of Plasmodium falciparum Dd2 in whole red blood cells, using parasite LDH activity as an index of growth. Test compounds present at 2uM
[3] = tested on: HepG2; assay: GSK_TCMDC: Percent inhibition of human HepG2 cell line. Test compounds present at 10uM.

Row | SMILES | Inhibition [1] | Inhibition [2] | Inhibition [3]
1 | Cc1ccc(CCC(C)NCC(O)c2cccc(C(F)(F)F)c2)cc1 (stereo unspecified) | 99% | 98% | 0%
2 | CCOc1ccc2c(=NN=Cc3cc(OC)c(OC)cc3OC)cc(C)[nH]c2c1 | 100% | 97% | 24%
3 | CNc1nc(N/N=C/c2cc([N+](=O)[O-])c(Cl)cc2Cl)nc(Nc2cccc(C(F)(F)F)c2)n1 | 100% | 97% | 13%
4 | CC(C)c1ccc(NC(=O)Nc2ccc(CCNCCCc3ccccc3)cc2)cc1 | 100% | 56% | 22%
5 | CNC(=O)C1Cc2c([nH]c3c(C)cccc23)C2(N1)C(=O)Nc1ccc(OC(F)(F)F)cc12 (stereo unspecified) | 100% | 50% | 0%
6 | Cc1ccc(CNC(=O)[C@H](Cc2ccccc2)Nc2ccnc(NCC3CCCCC3)n2)cc1.O=C(O)C(F)(F)F | 92% | 61% | 84%
7 | COc1cc(NC(=O)c2sc(-c3ccc(Cl)cc3)cc2NC(=O)CN2CCCC2)ccc1OCCN1CCCC1.Cl | 86% | 79% | 29%
8 | Oc1cc(NCc2ccccc2NCc2ccc(Cl)c(Cl)c2)nc2ccccc12 | 93% | 98% | 10%
9 | O=C(NCC1CCC(C(=O)NC2CCCc3ccccc32)CC1)c1ccc(O)c(-c2cccc([N+](=O)[O-])c2)c1 (stereo unspecified) | 99% | 97% | 2%
10 | Cc1ccc(C(c2nnnn2C2CCCC2)N(Cc2ccco2)Cc2ccccc2Cl)cc1 (stereo unspecified) | 85% | 78% | 8%
11 | CCCc1cc(N2CCC(N3CCCC3)CC2)nc(Nc2ccc(Cl)cc2)n1 | 96% | 9% | 29%
12 | COC(=O)C(NC(=O)c1ccc(-c2ccc(-c3nc4ccccc4[nH]3)s2)cc1)c1ccc(O)cc1 (stereo unspecified) | 83% | 49% | 99%
13 | CN1CCC(Oc2ccc(CN3CC[C@H](NC(=O)c4ccc(Cl)c(Cl)c4)C3)c3ccccc23)C1.O=C(O)C(F)(F)F (stereo partly specified) | 100% | 82% | 52%
14 | CCN1CCC(N(Cc2ccc(-c3ccc(C(F)(F)F)cc3)cc2)C(=O)Cn2c(SCc3cccc(F)c3F)cc(=O)c3ccccc32)C1.O=C(O)C(O)C(O)C(=O)O (stereo unspecified) | 90% | 91% | 42%
15 | CCCNCc1ccc(-c2ccc(CN(Cc3cccs3)C(=O)C3CCN(C)CC3)cc2)nc1.O=C(O)C(F)(F)F | 99% | 35% | 10%
16 | Cc1ncsc1CCN1C(=O)CC2(C1=O)C(=O)N(Cc1ccccc1)c1ccc(Cl)cc12 (stereo unspecified) | 86% | 46% | 0%
17 | N#Cc1cccc(C(O)CN(Cc2ccccc2)Cc2ccccc2)c1 (stereo unspecified) | 100% | 100% | 12%
18 | O=C(Nc1ccc(F)c(C(F)(F)F)c1)NC1CCN(CCCCCNC(=O)C2CC2c2ccc(Cl)c(Cl)c2)CC1 (stereo unspecified) | 100% | 16% | 96%
19 | CCCC(C(=O)OCCN(CC)CC)(c1ccc(Cl)cc1)c1ccc(Cl)cc1.Cl | 91% | 87% | 7%
20 | COc1ccccc1CN1CCC(NC(=O)c2ccc(-c3ccc(N(C)C)cc3)s2)CC1.O=C(O)C(F)(F)F | 90% | 38% | 29%
21 | CN1CCC(N(Cc2ccc(-c3ccc(C(F)(F)F)cc3)cc2)C(=O)Cn2c(SCc3cccc(F)c3F)cc(=O)c3c2CCC3)CC1.O=C(O)C(O)C(O)C(=O)O | 89% | 83% | 50%
22 | Nc1cccc(CNCc2cccc(-c3csc(-c4nc5ccccc5[nH]4)c3)c2)c1.O=C(O)C(F)(F)F | 100% | 63% | 13%
23 | CCOc1cc(Cc2cnc(N)nc2N)cc(OCC)c1O | 89% | 0% | 6%
24 | COc1ccc(CNCc2ccc(-c3ccc(CNCCc4ccccc4)cn3)cc2)cn1.O=C(O)C(F)(F)F | 97% | 44% | 16%
25 | COc1cc(NCCCNC(=O)c2ccc(Cl)c(Cl)c2)nc2ccccc12 | 99% | 100% | 48%
26 | O=C(NCC(=O)N1CCC[C@H]1C(=O)O)[C@@H](Cc1ccccc1)NC(=O)[C@@H]1CCCN1C(=O)CCCc1ccc(O)cc1 ({Butanoyl(4-(4-HOPh))}-P[dF]GP-OH) | 81% | 1% | 1%
27 | O=C(NCc1ccc(Cl)c(Cl)c1)c1ccc(-c2nc3cc(F)c(F)cc3[nH]2)cc1 | 81% | 12% | 0%
